# Assay results published in the supplement of paper PMC10037445.
# The full ranking holds about 2,900 compounds; the median of “NF-kB SEAP reporter activity, fold change vs agonist alone” is about 0.99, and the highest 2% start at about 2.6. Shown is part of a subset that was picked to be rich in the highest values.
# Legend:
# RAW-Dual [1] = test: NF-kB SEAP reporter activity, fold change vs agonist alone; cytotoxicity flag (confluency mask): not cytotoxic; higher = enhanced NF-kB activity
# How it was run: (§1)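 Library stock was pin-tooled at 50 nL into 384-well plates of RAW-Dual macrophages (50,000 cells/well, DMEM), followed 1 h later by a PRR agonist, and the cells were kept at 37 °C, 5% CO2. Supernatant collected after 20 hours was read for IRF by QuantiLuc luminescence and for NF-κB by QuantiBlue absorbance at 620 nm. Reporter activity is fold change over agonist-alone wells, and a well counted as cytotoxic when its IncuCyte confluency was below 70% of agonist controls in both mask sets.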
# RAW-Dual [2] = test: NF-kB SEAP reporter activity, fold change vs agonist alone; higher = enhanced NF-kB activity; details: library stock concentration (final ~1000-fold dilution): 10 mM
# How it was run: as §1
# RAW-Dual [3] = test: NF-kB SEAP reporter activity, fold change vs agonist alone; cytotoxicity flag (confluency mask): cytotoxic (confluency <70% of control); higher = enhanced NF-kB activity
# How it was run: as §1
# [4] = agonist: ODN 1826 (TLR9) 0.5 ug/mL
# [5] = agonist: Pam2CSK4 (TLR2/6) 0.1 ug/mL
# [6] = agonist: Pam3CSK4 (TLR2/1) 0.1 ug/mL
# [7] = cytotoxicity flag (confluency mask): not cytotoxic, agonist: Imiquimod (TLR7) […]
# [8] = cytotoxicity flag (confluency mask): not cytotoxic, agonist: MPLA (TLR4) […]
# [9] = cytotoxicity flag (confluency mask): cytotoxic (confluency <70% of control), agonist: Imiquimod (TLR7) […]
# [10] = cytotoxicity flag (confluency mask): cytotoxic (confluency <70% of control), agonist: MPLA (TLR4) […]
smiles,measurement,setting,value
CCCC1CC(C(=O)NC(C(C)Cl)C2OC(SC)C(O)C(O)C2O)N(C)C1 (configuration not stated) (library stock concentration (final ~1000-fold dilution): 10 mM),NF-kB SEAP reporter activity,RAW-Dual [1]; agonist: LPS (TLR4) 0.1 ug/mL,1.14
same,NF-kB SEAP reporter activity,RAW-Dual [1]; [4],1.04
same,NF-kB SEAP reporter activity,RAW-Dual [1]; [5],1.04
same,NF-kB SEAP reporter activity,RAW-Dual [1]; [6],1.17
CCCC1CC(C(=O)NC(C(C)Cl)C2OC(SC)C(O)C(O)C2O)N(C)C1 (configuration not stated),NF-kB SEAP reporter activity,RAW-Dual [2]; [7],1.02
same,NF-kB SEAP reporter activity,RAW-Dual [2]; [8],1.07
COc1cccc2c1C(=O)c1c(O)c3c(c(O)c1C2=O)CC(O)(C(C)=O)CC3OC1CC(N)C(O)C(C)O1.Cl (configuration not stated) (library stock concentration (final ~1000-fold dilution): 10 mM),NF-kB SEAP reporter activity,RAW-Dual [3]; agonist: LPS (TLR4) 0.1 ug/mL,0.249
same,NF-kB SEAP reporter activity,RAW-Dual [3]; [4],0.191
same,NF-kB SEAP reporter activity,RAW-Dual [3]; [5],0.0932
same,NF-kB SEAP reporter activity,RAW-Dual [3]; [6],0.195
COc1cccc2c1C(=O)c1c(O)c3c(c(O)c1C2=O)CC(O)(C(C)=O)CC3OC1CC(N)C(O)C(C)O1.Cl (configuration not stated),NF-kB SEAP reporter activity,RAW-Dual [2]; [9],0.365
same,NF-kB SEAP reporter activity,RAW-Dual [2]; [10],0.213
CC1CN(CC(Cc2ccccc2)C(=O)NCC(=O)O)CCC1(C)c1cccc(O)c1 (configuration not stated),NF-kB SEAP reporter activity,RAW-Dual [2]; [7],1.03
same,NF-kB SEAP reporter activity,RAW-Dual [2]; [8],1.01
CC1CN(CC(Cc2ccccc2)C(=O)NCC(=O)O)CCC1(C)c1cccc(O)c1 (configuration not stated) (library stock concentration (final ~1000-fold dilution): 10 mM),NF-kB SEAP reporter activity,RAW-Dual [1]; agonist: LPS (TLR4) 0.1 ug/mL,1.51
same,NF-kB SEAP reporter activity,RAW-Dual [1]; [4],1.01
same,NF-kB SEAP reporter activity,RAW-Dual [1]; [5],0.937
same,NF-kB SEAP reporter activity,RAW-Dual [1]; [6],0.609
Cn1cc(Nc2nccc(N3CC4CCC(C3)N4C(=O)C3CC3(F)F)n2)cn1 (configuration not stated),NF-kB SEAP reporter activity,RAW-Dual [2]; [7],1.19
same,NF-kB SEAP reporter activity,RAW-Dual [2]; [8],0.995
Cn1cc(Nc2nccc(N3CC4CCC(C3)N4C(=O)C3CC3(F)F)n2)cn1 (configuration not stated) (library stock concentration (final ~1000-fold dilution): 10 mM),NF-kB SEAP reporter activity,RAW-Dual [1]; agonist: LPS (TLR4) 0.1 ug/mL,0.973
same,NF-kB SEAP reporter activity,RAW-Dual [1]; [4],1.3
same,NF-kB SEAP reporter activity,RAW-Dual [1]; [5],1.69
same,NF-kB SEAP reporter activity,RAW-Dual [1]; [6],2.02
CC(NCCC(c1ccccc1)c1ccccc1)c1ccccc1.Cl (configuration not stated),NF-kB SEAP reporter activity,RAW-Dual [2]; [10],1.24
CC(NCCC(c1ccccc1)c1ccccc1)c1ccccc1.Cl (configuration not stated) (library stock concentration (final ~1000-fold dilution): 10 mM),NF-kB SEAP reporter activity,RAW-Dual [3]; agonist: LPS (TLR4) 0.1 ug/mL,1.18
same,NF-kB SEAP reporter activity,RAW-Dual [3]; [4],0.723
same,NF-kB SEAP reporter activity,RAW-Dual [3]; [5],0.754
same,NF-kB SEAP reporter activity,RAW-Dual [3]; [6],0.637
CCCCCCCCCCCC(CC1OC(=O)C1CCCCCC)OC(=O)C(CC(C)C)NC=O (configuration not stated),NF-kB SEAP reporter activity,RAW-Dual [2]; [7],0.823
same,NF-kB SEAP reporter activity,RAW-Dual [2]; [8],0.902
CCCCCCCCCCCC(CC1OC(=O)C1CCCCCC)OC(=O)C(CC(C)C)NC=O (configuration not stated) (library stock concentration (final ~1000-fold dilution): 10 mM),NF-kB SEAP reporter activity,RAW-Dual [1]; agonist: LPS (TLR4) 0.1 ug/mL,1.07
same,NF-kB SEAP reporter activity,RAW-Dual [1]; [4],1.02
same,NF-kB SEAP reporter activity,RAW-Dual [1]; [5],0.959
same,NF-kB SEAP reporter activity,RAW-Dual [1]; [6],0.978
CN(C)C/C=C/C(=O)Nc1ccc(C(=O)Nc2cccc(Nc3ncc(Cl)c(-c4c[nH]c5ccccc45)n3)c2)cc1.Cl.Cl,NF-kB SEAP reporter activity,RAW-Dual [2]; [9],0.142
same,NF-kB SEAP reporter activity,RAW-Dual [2]; [10],0.258
CN(C)C/C=C/C(=O)Nc1ccc(C(=O)Nc2cccc(Nc3ncc(Cl)c(-c4c[nH]c5ccccc45)n3)c2)cc1.Cl.Cl (library stock concentration (final ~1000-fold dilution): 10 mM),NF-kB SEAP reporter activity,RAW-Dual [3]; agonist: LPS (TLR4) 0.1 ug/mL,0.242
same,NF-kB SEAP reporter activity,RAW-Dual [3]; [4],0.189
same,NF-kB SEAP reporter activity,RAW-Dual [3]; [5],0.0773
same,NF-kB SEAP reporter activity,RAW-Dual [3]; [6],0.176
N#Cc1ccnc(N2C(=O)CCC2C(=O)N(c2cncc(F)c2)C(C(=O)NC2CC(F)(F)C2)c2ccccc2Cl)c1 (configuration not stated),NF-kB SEAP reporter activity,RAW-Dual [2]; [7],1.14
same,NF-kB SEAP reporter activity,RAW-Dual [2]; [8],1.16
N#Cc1ccnc(N2C(=O)CCC2C(=O)N(c2cncc(F)c2)C(C(=O)NC2CC(F)(F)C2)c2ccccc2Cl)c1 (configuration not stated) (library stock concentration (final ~1000-fold dilution): 10 mM),NF-kB SEAP reporter activity,RAW-Dual [1]; agonist: LPS (TLR4) 0.1 ug/mL,1.37
same,NF-kB SEAP reporter activity,RAW-Dual [1]; [4],1.16
same,NF-kB SEAP reporter activity,RAW-Dual [1]; [5],0.753
same,NF-kB SEAP reporter activity,RAW-Dual [1]; [6],0.775
